# From PubChem BioAssay AID686978 (National Center for Advancing Translational Sciences (NCATS), 2013)
# Out of some 420,000 compounds screened, about 64,000 (15%) were called active. Not shown: some 27% with an inconclusive outcome. Calls come from the whole dose curve; as a rule, active = well fitted inhibition curve with a large enough effect; inconclusive = small, poorly fitted or top-dose-only effect; inactive = flat fitted curve, though single readings scatter. These entries were drawn from the full list. A call without a number means that no potency is given here.
# Experiment: qHTS for Inhibitors of human tyrosyl-DNA phosphodiesterase 1 (TDP1): qHTS in cells in absence of CPT; note: nearly all actives have a fitted effect of over 55% in size
# Details: DT40 Tdp1-/- hTDP1 cells, no CPT, ATP luminescence, 48 h; activity change, negative = growth inhibition: at 46.2 µM (top of the series)
# Excerpt: Human tyrosyl-DNA phosphodiesterase 1 (TDP1) is a novel repair gene, and we propose to use it as a new target for anticancer drug development. TDP1 is not an essential protein, but under treatment with topoisomerase I poison (camptothecin: CPT), TDP1 works as a critical factor for cell survival. To directly identify novel TDP1 inhibitors active in a cellular environment, we have knocked-out the Tdp1 gene in chicken DT40 cells (Tdp1-/-) and generated a complemented counterpart cells that contains a stable transfection of the human TDP1 gene (Tdp1-/-;hTDP1 cells). For the primary screen, Tdp1-/-;hTDP1 cells will be exposed to small molecules in the presence or absence of CPT, and their growth kinetics will be evaluated after 48 hours by measuring ATP activity. […] The hit compounds will then be evaluated in the presence or absence of CPT using Tdp1-/- cells. […] In tertiary assays, biochemical gel-based assays will be used to assess whether the hit compounds specifically target TDP1.
# To this end, we have screened this cell line against the MLSMR in two primary screens. In one screen we add CPT and in the other we screen in the absence of CPT; this AID represents the screen where CPT was absent.
# NIH Chemical Genomics Center [NCGC]
# NIH Molecular Libraries Probe Centers Network [MLPCN]
# Assay Submitter (PI): Yves Pommier, NCI
# DT40-hTDP1 cells without 20 nM Camptothecin (add 20 microL of DMSO in 1 L of cell culture medium) were dispensed at 400 cells/5microL/well in tissue culture treated 1536-well white wall/solid bottom assay plates (Greiner Bio-One North America, NC, U.S.A.) using a Multidrop Combi 8 channel dispenser (Thermo Fisher, Waltham, MA, USA). 23 nL compounds and controls were transferred using the pin tool (Kalypsys, San Diego, CA, USA) to the assay plates. The assay plates were then incubated at 37 masculineC for a minimum 48 hr. Three microL of Cell Titer Glo solution was added to the plates and incubated at RT in dark for 30 min. Luminescence was read using ViewLux (Perkin Elmer) with 1 sec exposure slow speed, high gain and 2x binning.
# Potency is the fitted concentration of half-maximal effect.
row,Structure (SMILES),Potency
1,Cc1cc(/C=N/n2cnnc2)c(C)n1-c1cccc(C(=O)O)c1,inactive
2,CCOC(=O)C(C)N(c1ccccc1Cl)S(C)(=O)=O (stereo not drawn),inactive
3,COc1cccc(NC(=O)c2nn(-c3ccc(OC)cc3OC)c(=O)c3ccccc23)c1,inactive
4,Cc1ccc(CN2C(=O)N/C(=C/c3cc(C)n(-c4ccccn4)c3C)C2=O)cc1,23.1 µM (active)
5,COc1ccc(/C=C/c2noc(-c3ccccc3OC(C)=O)n2)cc1,inactive
6,O=C(NCC1CCCO1)/C(=C/c1ccc(Cl)cc1)NC(=O)c1ccccc1 (stereo not drawn),inactive
7,COc1ccc(N2CCN(C(=O)c3c(C)oc4nc(C)nc(N5CCCC5)c34)CC2)cc1,inactive
8,O=[N+]([O-])c1ccc(N2CCN(S(=O)(=O)c3ccccc3)CC2)cc1N1CCc2ccccc2C1,inactive
9,CC(C)c1nccn1S(=O)(=O)c1cc([N+](=O)[O-])ccc1Cl,inactive
10,O=C(c1ccc(Cl)c(Cl)c1)N1CCCC1,inactive
11,CC1CCN(C(=O)Cn2c(=O)n(-c3ccc(Cl)cc3)c(=O)c3c4c(sc32)CCC4)CC1,inactive
12,Cc1cc(C(F)(F)F)nc(SCC(=O)Nc2nccs2)n1,inactive
13,CCOC(=O)C1(C)CCCN(C(=O)c2ccc(N(C)C)cc2)C1 (stereo not drawn),inactive
14,COc1ccc(C2/C(=C(/O)c3ccc(OC(C)C)cc3)C(=O)C(=O)N2CCCN2CCOCC2)cc1 (stereo not drawn),inactive
15,Cc1[nH]c2ccccc2c1C(=O)COC(=O)C(C)C,inactive
16,Cc1cc(C)cc(NC(=S)NCCCN2CCOCC2)c1,inactive
17,CCN(CC)CCNC(=O)c1ccc(NS(=O)(=O)c2ccc3c(c2)OCCO3)cc1,inactive
18,Cn1c(SCc2ccc(F)cc2)nnc1-c1ccncc1,inactive
19,CCCN(CCC)S(=O)(=O)c1ccc(C(=O)Nc2sc3c(c2C(=O)OC)CCN(CC)C3)cc1,20.6 µM (active)
20,COc1cc2c(cc1OC)C(COc1ccc(F)cc1)N(C(=O)c1ccccc1F)CC2 (stereo not drawn),16.4 µM (active)
21,Cc1ccc(-n2nc(-c3ccco3)cc2C(=O)NCc2cccnc2)cc1,18.4 µM (active)
22,CC(C)C(=O)Nc1c(O)c2ccccc2[nH]c1=O,inactive
23,CCOc1ccc(CCNC(=O)c2c(C)oc3ncn(C)c(=O)c23)cc1,inactive
24,CC1CCN(c2ccc([N+](=O)[O-])c(SCCO)c2)CC1,23.1 µM (active)
25,O=C(NNC(=O)C1CCN(c2ncccn2)CC1)c1ccccc1,inactive
26,Cc1cccc2c1N(CCOc1ccccc1)C(=O)C2=O,1.3 µM (active)
27,CC(C)(C)NC(=O)CN(C(=O)c1csnn1)c1ccccc1-c1ccccc1,inactive

row,Structure (SMILES),Potency
1,COc1ccc(CNc2nc(-c3ccccc3)nn2C(=O)c2ccccc2OC)cc1,18.4 µM (active)
2,O=C(O)CN1CCN(C(c2ccccc2)c2ccccc2)CC1,inactive
3,COc1ccc(NC(=O)CCCNC(=O)Cn2cnc3sc4c(c3c2=O)CCCC4)cc1OC,inactive
4,c1ccc(C2=Nc3cccc4cccc(c34)N2)cc1,11.6 µM (active)
5,CCN(CC(=O)NCc1ccco1)S(=O)(=O)c1ccc(F)cc1,inactive
6,O=C(COC(=O)c1ccncc1)Nc1ccc2c(c1)OCO2,inactive
7,COc1ccc2sc(-c3ccc(N(C)C)cc3)c(C#CCO)c2c1,18.4 µM (active)
8,COc1ccc(OC)c(CN2C(=O)CCC2(C)C(=O)NC2CCCCCC2)c1 (stereo not drawn),inactive
9,CC(=O)N1CCN(C(=O)C2(NC(=O)Nc3ccc(C)cc3)CCCCC2)CC1,inactive
10,CCC(C)(C)NC(=O)C(c1ccccn1)N(C(=O)c1csnn1)c1ccccc1 (stereo not drawn),inactive
11,CCCCn1c(N)c(N(CCOC)C(=O)c2sc3ccccc3c2Cl)c(=O)[nH]c1=O,inactive
12,COc1ccc(C2c3c(C)nn(-c4ccccc4)c3NC(=O)N2c2ccccc2)cc1 (stereo not drawn),inactive
13,CN1CCC[C@@H]1CCO[C@](C)(c1ccccc1)c1ccc(Cl)cc1,26.6 µM (active)
14,CC(C)c1nc(SCC(=O)Nc2cccc(C(=O)O)c2)c2c3c(sc2n1)CCCC3,inactive
15,Cc1ccc(S(=O)(=O)NCC(C)NS(C)(=O)=O)cc1 (stereo not drawn),inactive
16,COc1cccc(CN2CCC(C(=O)NC(c3ccc4c(c3)OCO4)c3ccccn3)CC2)c1 (stereo not drawn),inactive
17,COCc1c(C(=O)OCc2c(C)noc2C)oc2ccccc12,inactive
18,O=C(c1ccc(CN2CCOCC2)cc1)N1CCN(c2ccccc2F)CC1,inactive
19,COCCNC(=O)CSc1nc(N)c(NC(=O)c2ccco2)c(=O)[nH]1,inactive
20,COc1ccccc1CNC(=O)Cn1cc2c(n1)CCCC2,inactive
21,CN(C)c1ccc(CSc2ccccc2)cc1,inactive
22,O=C(c1ccc(F)cc1)c1cn(Cc2ccc(F)cc2)c2cc3c(cc2c1=O)OCCO3,inactive
23,O=C(O)c1cccc(S(=O)(=O)N2CC=C(c3ccccc3)CC2)c1,inactive
24,O=C(CN1C(=O)NC2(CCc3ccccc32)C1=O)NC1CCCCC1 (stereo not drawn),inactive
25,Cc1cc(=O)c2cc(C(=O)Nc3cccc(C)c3C)ccc2[nH]1,inactive
26,C/C(=N\N(C)C)c1ccc(OCCOc2ccc([N+](=O)[O-])cc2)cc1,25.9 µM (active)
